Molecules are shown by their SMILES. Several values for one entry are separate records, joined by “and”; a condition that tells them apart may be missing. Equal values may be shown once. Compounds without any hit were thinned out: in the full panel of roughly 83,000, 20% have a hit.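 In brief: 96-well plates, 48 h treatment, single concentration, percent growth endpoint.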 Activity calls are given as the source filed them. Where a SMILES comes first, the peptide text is derived from it. [ ]: non-standard residue; d: D form. ξ: configuration not given here. ξV = CC(C)C(N)C(=O)O

The first assay has as its system HT29 colon. Description: NCI-60 one-dose screen, 48 h (100 = growth as untreated, 0 = no growth, -100 = all killed). To be noted: 0.0025 µM. How it is done: Growth inhibition of the HT29 human tumor cell line is measured as a screen for anti-cancer activity. Cells are grown in 96 well plates and exposed to the test compound for 48 hours. Compounds are tested at a single concentration, which is 10^-5 M for most compounds. The reported endpoint is percent growth (GI% or GIPRCNT), where numbers from 0 - 100% represent growth inhibition, and numbers from -100% - 0 represent cell death. For example, a value of 40 represents 60% growth inhibition. A value of 0 means no net growth occurred over the course of the experiment. A value of -40 indicates 40% of cells at the beginning of the experiment died by the end of the experiment. A value of -100 means all cells are dead at the end of the experiment.
NCI-60 Human Tumor Cell Lines Screen was performed using the standard one-dose NCI protocol, which is described in more detail at https://dtp.cancer.gov/discovery_development/nci-60/default.htm.
Compounds with GIPRCNT values below 10 were considered active. Activity score was based on GIPRCNT using the following formula: […]
Score is 0 for GIPRCNT values of 100 or above, 50 for GIPRCNT values of 0, and 100 for GIPRCNT values of -100.
For `COc1cccc2c1C(=O)c1c(O)c3c(c(O)c1C2=O)C[C@@](O)(C(=O)CO)C[C@@H]3OC1CC(N)C(O)C(C)O1` (stereo not given in full), the growth was 93.2% (inactive).

Staying with this assay, now noted: 1 µM.
As for `COc1cccc2c1C(=O)c1c(O)c3c(c(O)c1C2=O)C[C@@](O)(C(=O)CO)C[C@@H]3OC1CC(N)C(O)C(C)O1` (stereo not given in full), the growth is 40.7% (inactive).

The assay is the same for the next values; noted with them: 2.5 µM.
For the compound `COc1cccc2c1C(=O)c1c(O)c3c(c(O)c1C2=O)C[C@@](O)(C(=O)CO)C[C@@H]3OC1CC(N)C(O)C(C)O1` (stereo not given in full), the growth is 55% (inactive).

The same assay, now with this note: 10 µM.
As for `COc1cccc2c1C(=O)c1c(O)c3c(c(O)c1C2=O)C[C@@](O)(C(=O)CO)C[C@@H]3OC1CC(N)C(O)C(C)O1` (stereo not given in full), the growth was 4.69% (active).
On the same count and under the same terms, in the case of `CSC1SCC2C(=O)N(C)C(C(C)C)C(=O)OCC(NC(=O)c3cnc4ccccc4n3)C(=O)NC(C)C(=O)N(C)C1C(=O)N(C)C(C(C)C)C(=O)OCC(NC(=O)c1cnc3ccccc3n1)C(=O)NC(C)C(=O)N2C` (stereo not given) it was 2.66% (active); in that of `CO[C@H](C(=O)[C@@H](O)[C@@H](C)O)[C@@H]1Cc2cc3cc(OC4CC(OC5CC(O)C(O)C(C)O5)C(O)C(C)O4)c(C)c(O)c3c(O)c2C(=O)[C@H]1OC1CC(OC2CC(OC3CC(C)(O)C(O)C(C)O3)C(O)C(C)O2)C(O)C(C)O1` (stereo not given in full), 0.182% (active); in that of `CCN(CC)c1ccc(NC(C(=O)c2ccccc2)c2ccccc2)cc1` (stereo not given), 12.4% (inactive).
`CC(C)(C)CC(C)(C)c1ccc(OCCO)cc1`: the growth is 99.3% (inactive).
As to `CS(=O)(=O)OC1CC(n2ccc(=O)[nH]c2=O)OC1COC(c1ccccc1)(c1ccccc1)c1ccccc1` (stereo not given), the growth is 96.1% (inactive).
Turning to `Cc1cc(O)c(C(C)C)cc1Cl`, the growth was 103% (inactive).
Still for that read-out and setting: in the case of `O=C1NC(=O)c2cc([N+](=O)[O-])ccc21` it was 109% (inactive).
In the case of `O=C(O)COc1ccc(OCC(=O)O)cc1`, the growth is 5.13% (active).
`NNc1ccc2ccccc2c1`: the growth is 99.8% (inactive) and 104% (inactive).
As for `CC[N+](CC)=c1ccc2nc3c(cc(N)c4ccccc43)oc-2c1`, the growth is 5.58% (active).
In the case of `Nc1c2ccccc2nc2ccccc12`, the growth was -21.6% (active) and 20.8% (inactive) and 19.9% (inactive).
Consider `CCCCCCCCCCSC(=N)N`, for which the growth is -27.7% (active).
`NC1=C(Cl)C(=O)c2ccccc2C1=O`: the growth is 58.8% (inactive).
Consider `O=c1ccn(C2CC(O)C(COC(c3ccccc3)(c3ccccc3)c3ccccc3)O2)c(=O)[nH]1` (stereo not given), for which the growth is 86% (inactive).
Regarding `Nc1ccc2cc3ccc(N)cc3nc2c1`, the growth was 105% (inactive) and 4.36% (active).
Still for that read-out and setting: in the case of `Nc1nc(=S)c2ncn(C3OC(CO)C(O)C3O)c2[nH]1` (stereo not given) it was 100% (inactive) and 14.3% (inactive); in that of `CCN1/C(=C/C=C/C=C/c2sc3ccccc3[n+]2CC)Sc2ccccc21`, -66.1% (active); in that of `NNc1c2ccccc2nc2ccccc12`, 34.5% (inactive).
`CC(=O)Nc1cc(C)ccc1C`: the growth is 95.3% (inactive).
As for `OC(CN1CCCC2CCCCC21)c1cc2ccccc2c2ccccc12` (stereo not given), the growth is 1.91% (active).
`O=C1C=CC(=CC=C2C=CN(CCCCCCCCCCCO)C=C2)C=C1`: the growth is 22.5% (inactive).
Consider `Clc1cc(Cl)c(Cl)nn1`, for which the growth is 99.2% (inactive).
Same read-out and setting: next, `COC(=O)C1=COC(C)C2C[n+]3ccc4c([nH]c5ccccc54)c3CC12` (stereo not given): 99.4% (inactive) and 81.3% (inactive).
Regarding `OCC1OC(n2cnc3c(=S)nc[nH]c32)C(O)C1O` (stereo not given), the growth was 98.4% (inactive) and 45.9% (inactive).
For the compound `COc1c(O)cc2oc3cc(O)c(CC=C(C)C)c(O)c3c(=O)c2c1CC=C(C)C`, the growth is 27.6% (inactive).
As to `O=C(Nc1ccc(C(=O)O)c(O)c1)c1ccccc1`, the growth is 103% (inactive) and 105% (inactive).
As for `CC(=O)OCC(OC(C)=O)C(OC(C)=O)C(OC(C)=O)C(OC(C)=O)C(/C=N/Nc1ccccc1)=N/Nc1ccccc1` (stereo not given), the growth is 56.1% (inactive).
For the compound `CCCC1CCC(=C2C(=O)CCC2=O)O1` (stereo not given), the growth is 94.2% (inactive) and 97.4% (inactive).
On to `CCCCCCCCCCCCCCCCCCOCC(COP(=O)([O-])OCC[N+](C)(C)C)OC` (stereo not given), for which the growth is 37.7% (inactive).
Still for that read-out and setting: next, `COc1cccc2c1C(=O)c1c(O)c3c(c(O)c1C2=O)C[C@@](O)(C(C)=O)C[C@@H]3OC1CC(N)C(O)C(C)O1` (stereo not given in full): 1.89% (active); `O=C(/C=C/c1cccnc1)c1ccccc1`: 14.1% (inactive); `Oc1ccc(N=Nc2ccccn2)c(O)c1`: 21.6% (inactive).
As for `CC(C)C(NC(=O)CN)C(=O)O` (stereo not given) (H-Gly-[ξV]-OH), the growth was 101% (inactive) and 100% (inactive).
Consider `N=S(c1ccccc1[N+](=O)[O-])c1ccccc1[N+](=O)[O-]`, for which the growth was -32.7% (active).
In the case of `O=C1C=C(O)c2ccccc2C1=O.[Ag]`, the growth is 81.9% (inactive).

Still in this assay, the particulars now being: 100 µM.
In the case of `O=c1ccn(C2CC(O)C(COC(c3ccccc3)(c3ccccc3)c3ccccc3)O2)c(=O)[nH]1` (stereo not given), the growth is 33.1% (inactive).

The values above are taken from PubChem BioAssay (NCI).
